# Source: PubChem BioAssay (EPA / NIEHS)
# Results filed as inconclusive are left out. The source made the active and inactive calls. The calls were made as follows, unless noted: active = hit-call score of the fitted dose curve at least 0.9, where 1 is the maximum; inactive = score below 0.9.
# Legend:
# [1] = ATG_CRE_CIS: Attagene CIS-FACTORIAL HepG2 Assay for human cAMP Responsive Element (CRE) binding protein 3 (AID 2282926); conditions: HepG2 CRE cis-reporter, Attagene multiplexed mRNA; actives raise or lower the signal
# Outline: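 Human liver HepG2, transient MRTU transfection, 24 h compound exposure. Total RNA → oligo(dT) RT → PCR → 6-FAM primer extension → HpaI cut → CE. Activity called both directions vs DMSO.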
# [2] = ATG_DR4_LXR_CIS: Attagene CIS-FACTORIAL HepG2 Assay for human Liver X Receptor (LXR), DR4 submotif (AID 2282929); conditions: HepG2 Attagene DR4 cis-reporter, mRNA transcription; actives raise or lower the signal
# Outline: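 Measures endogenous transcription factor activity via a DR4-driven reporter transcript in human HepG2 cells. Compounds incubated 24 h; mRNA quantified by RT-PCR and capillary electrophoresis, analysed as gain or loss of signal versus DMSO.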
# [3] = ATG_AP_1_CIS: Attagene CIS-FACTORIAL HepG2 Assay for human Activator Protein 1 (AP-1) (AID 2282931); conditions: HepG2 Attagene cis-factorial AP-1 reporter mRNA; actives raise or lower the signal
# Outline: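 Bidirectional concentration-response fitting against DMSO controls. Underlying signal: reporter mRNA from cis-promoter constructs in transiently transfected HepG2, measured after 24 h by RT-PCR and capillary electrophoresis.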
# [4] = ATG_Ets_CIS: Attagene CIS-FACTORIAL HepG2 Assay for human Erythroblast Transformation Specific (ETS) (AID 2282941); conditions: HepG2 ETS cis-reporter transcription, actives raise or lower the signal
# Outline: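 Human HepG2 hepatoma cells were transiently transfected with promoter-driven reporter constructs and treated for 24 hours. Reporter transcripts were quantified by RT-PCR with fluorescent primer extension; bidirectional curve fitting used DMSO as reference.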
# [5] = target: Hypoxia-inducible factor 1-alpha (Homo sapiens) (UniProt Q16665); experiment: ATG_HIF1a_CIS: Attagene CIS-FACTORIAL HepG2 Assay for human Hypoxia Inducible Factor 1 (HIF1A) (AID 2282951); conditions: HepG2 Attagene cis-factorial HIF1a reporter transcription; actives raise or lower the signal
# Sequence of Hypoxia-inducible factor 1-alpha (Homo sapiens) (Q16665 whole entry, looked up): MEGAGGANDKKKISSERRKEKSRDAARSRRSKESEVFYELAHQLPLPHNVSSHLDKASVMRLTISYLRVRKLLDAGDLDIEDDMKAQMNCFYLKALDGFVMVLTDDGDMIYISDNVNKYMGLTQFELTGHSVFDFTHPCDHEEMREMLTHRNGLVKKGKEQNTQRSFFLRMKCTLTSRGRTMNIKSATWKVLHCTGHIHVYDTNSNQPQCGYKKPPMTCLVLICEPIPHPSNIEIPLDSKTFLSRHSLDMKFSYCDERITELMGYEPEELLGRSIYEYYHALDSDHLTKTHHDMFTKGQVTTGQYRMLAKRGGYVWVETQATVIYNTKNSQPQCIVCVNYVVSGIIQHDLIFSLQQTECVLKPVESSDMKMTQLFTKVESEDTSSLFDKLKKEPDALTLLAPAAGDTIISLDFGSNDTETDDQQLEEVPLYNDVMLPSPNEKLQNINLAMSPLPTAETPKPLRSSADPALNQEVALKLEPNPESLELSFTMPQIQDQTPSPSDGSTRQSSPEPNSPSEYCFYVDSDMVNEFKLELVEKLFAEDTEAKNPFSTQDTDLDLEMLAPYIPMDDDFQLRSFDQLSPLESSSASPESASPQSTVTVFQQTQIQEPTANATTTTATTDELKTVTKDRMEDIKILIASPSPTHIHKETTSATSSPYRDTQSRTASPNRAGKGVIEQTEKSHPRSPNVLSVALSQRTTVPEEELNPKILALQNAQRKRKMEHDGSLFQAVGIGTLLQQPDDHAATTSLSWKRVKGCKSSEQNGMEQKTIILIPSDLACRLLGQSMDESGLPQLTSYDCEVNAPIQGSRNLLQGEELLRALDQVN
# Outline: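 In this multiplexed cell assay, HepG2 cells bearing transfected cis reporters are dosed for 24 h and reporter mRNA is read by RT-PCR plus capillary electrophoresis; signal increases and decreases are both scored against DMSO.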
# [6] = target: Heat shock factor protein 1 (Homo sapiens) (UniProt Q00613); experiment: ATG_HSE_CIS: Attagene CIS-FACTORIAL HepG2 Assay for human Heat Shock Transcription Factor 1 (HSE) (AID 2282953); conditions: HepG2 HSE cis-reporter, Attagene RNA transcription; actives raise or lower the signal
# Sequence of Heat shock factor protein 1 (Homo sapiens) (Q00613 whole entry, looked up, the tested form may be a part): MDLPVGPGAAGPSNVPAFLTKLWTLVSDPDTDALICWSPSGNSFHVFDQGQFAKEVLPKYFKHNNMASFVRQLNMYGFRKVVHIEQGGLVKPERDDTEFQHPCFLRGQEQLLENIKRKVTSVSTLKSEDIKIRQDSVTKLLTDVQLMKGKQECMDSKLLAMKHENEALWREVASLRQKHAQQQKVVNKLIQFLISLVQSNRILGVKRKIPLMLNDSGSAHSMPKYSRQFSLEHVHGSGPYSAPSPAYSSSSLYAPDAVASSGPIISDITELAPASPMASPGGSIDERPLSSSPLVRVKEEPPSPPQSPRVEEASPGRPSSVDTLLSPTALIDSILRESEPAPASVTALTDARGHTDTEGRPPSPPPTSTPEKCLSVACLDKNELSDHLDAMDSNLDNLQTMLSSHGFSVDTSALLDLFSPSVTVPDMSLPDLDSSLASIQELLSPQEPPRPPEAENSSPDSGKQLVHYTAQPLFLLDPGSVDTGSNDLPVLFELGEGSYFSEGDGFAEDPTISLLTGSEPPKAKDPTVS
# Outline: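 Endogenous transcription factor activity captured via cis-promoter reporter units transfected into HepG2; treatment lasted 24 h. Fluorescence intensity of reporter fragments analysed with bidirectional curve fitting, DMSO baseline.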
# [7] = target: Paired box protein Pax-6 (Homo sapiens) (UniProt P26367); experiment: ATG_Pax6_CIS: Attagene CIS-FACTORIAL HepG2 Assay for human Paired Box 6 (PAX6) (AID 2282956); conditions: HepG2 CIS-FACTORIAL PAX6 reporter transcription, RNA readout; actives raise or lower the signal
# Sequence of Paired box protein Pax-6 (Homo sapiens) (P26367 whole entry, looked up): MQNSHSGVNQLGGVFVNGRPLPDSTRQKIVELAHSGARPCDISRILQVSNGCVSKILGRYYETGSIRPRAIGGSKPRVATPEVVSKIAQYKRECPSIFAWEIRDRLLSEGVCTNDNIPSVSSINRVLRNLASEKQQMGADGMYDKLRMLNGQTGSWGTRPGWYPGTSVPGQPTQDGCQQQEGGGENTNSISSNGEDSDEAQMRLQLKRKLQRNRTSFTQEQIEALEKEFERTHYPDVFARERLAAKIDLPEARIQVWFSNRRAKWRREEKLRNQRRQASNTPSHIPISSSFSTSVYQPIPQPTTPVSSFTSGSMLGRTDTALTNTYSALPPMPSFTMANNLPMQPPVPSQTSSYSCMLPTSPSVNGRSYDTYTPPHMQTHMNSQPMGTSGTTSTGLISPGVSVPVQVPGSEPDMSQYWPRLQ
# Outline: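 Multiplexed cis-reporter HepG2 system; 24 h treatment; reporter mRNA read by RT-PCR/CE fluorescence; bidirectional fit vs DMSO.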
# [8] = target: Signal transducer and activator of transcription 3 (Homo sapiens) (UniProt P40763); experiment: ATG_STAT3_CIS: Attagene CIS-FACTORIAL HepG2 Assay for human Signal Transducer and Activator of Transcription 3 (STAT3) (AID 2282963); conditions: HepG2, Attagene cis-factorial STAT3 reporter transcription; actives raise or lower the signal
# Sequence of Signal transducer and activator of transcription 3 (Homo sapiens) (P40763 whole entry, looked up): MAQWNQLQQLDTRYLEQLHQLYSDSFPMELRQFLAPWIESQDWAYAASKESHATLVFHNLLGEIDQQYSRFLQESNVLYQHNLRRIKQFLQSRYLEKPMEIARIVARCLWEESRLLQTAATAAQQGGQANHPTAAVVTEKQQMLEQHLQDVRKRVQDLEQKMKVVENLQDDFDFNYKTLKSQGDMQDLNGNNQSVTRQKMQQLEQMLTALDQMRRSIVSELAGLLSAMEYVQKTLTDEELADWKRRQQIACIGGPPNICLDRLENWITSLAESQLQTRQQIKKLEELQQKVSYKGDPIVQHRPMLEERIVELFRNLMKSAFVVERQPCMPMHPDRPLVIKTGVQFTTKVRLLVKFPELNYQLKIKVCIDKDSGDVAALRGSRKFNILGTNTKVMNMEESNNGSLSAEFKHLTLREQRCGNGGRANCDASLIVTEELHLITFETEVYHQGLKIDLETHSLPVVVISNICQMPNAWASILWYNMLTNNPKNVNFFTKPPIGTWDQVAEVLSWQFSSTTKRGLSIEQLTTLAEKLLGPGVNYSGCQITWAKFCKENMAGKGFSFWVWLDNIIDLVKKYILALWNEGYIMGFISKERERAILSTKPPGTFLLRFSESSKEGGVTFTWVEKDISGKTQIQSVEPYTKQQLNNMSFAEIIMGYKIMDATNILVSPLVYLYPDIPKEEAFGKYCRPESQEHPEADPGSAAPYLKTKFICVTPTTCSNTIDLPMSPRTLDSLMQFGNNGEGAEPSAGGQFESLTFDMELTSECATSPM
# Outline: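 HepG2 cells transiently transfected with cis-element-driven multiple reporter transcription units; after 24 h chemical exposure, reporter mRNA measured by RT-PCR, 6-FAM primer-extension labelling, HpaI digestion and capillary electrophoresis. Bidirectional fitting versus DMSO baseline.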
# [9] = ATG_TA_CIS: Attagene CIS-FACTORIAL HepG2 Assay for human TA Basal Promoter (AID 2282964); conditions: HepG2 Attagene CIS-factorial TA basal promoter reporter; actives raise or lower the signal
# Outline: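 Fluorescence from labelled RT-PCR reporter fragments, separated by capillary electrophoresis, gives the signal. Cells: HepG2 transiently carrying multiple reporter units, 24 h chemical dosing. Gain or loss relative to DMSO.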
# [10] = ATG_TCF_b_cat_CIS: Attagene CIS-FACTORIAL HepG2 Assay for human T-Cell-Factor with beta-catenin (TCF/b-cat) (AID 2282965); conditions: HepG2 TCF/beta-catenin cis-reporter transcription, actives raise or lower the signal
# Outline: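 Using capillary electrophoresis as the read-out, labelled reporter cDNA fragments from transiently transfected HepG2 were sized and quantified. Exposure lasted 24 hours; activity in either direction was referenced to DMSO.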
# [11] = ATG_TAL_CIS: Attagene CIS-FACTORIAL HepG2 Assay for human TAL Basal Promoter (AID 2282966); conditions: HepG2 Attagene cis-factorial TAL promoter reporter; actives raise or lower the signal;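 also: background control endpoint measuring basal TAL promoter reporter mRNA not a specific factor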
# Outline: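 Fluorescence of labelled reporter cDNA fragments, resolved by capillary electrophoresis, gave the readout. Human HepG2 liver cells carried transiently transfected cis-element reporter units and were treated for 24 hours; activity was fitted bidirectionally against DMSO.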
# [12] = target: X-box-binding protein 1 (Homo sapiens) (UniProt P17861); experiment: ATG_Xbp1_CIS: Attagene CIS-FACTORIAL HepG2 Assay for human X-box Binding Protein 1 (XBP1) (AID 2282972); conditions: HepG2 XBP1 cis-element reporter, Attagene multiplex; actives raise or lower the signal
# Sequence of X-box-binding protein 1 (Homo sapiens) (P17861 whole entry, looked up, the tested form may be a part): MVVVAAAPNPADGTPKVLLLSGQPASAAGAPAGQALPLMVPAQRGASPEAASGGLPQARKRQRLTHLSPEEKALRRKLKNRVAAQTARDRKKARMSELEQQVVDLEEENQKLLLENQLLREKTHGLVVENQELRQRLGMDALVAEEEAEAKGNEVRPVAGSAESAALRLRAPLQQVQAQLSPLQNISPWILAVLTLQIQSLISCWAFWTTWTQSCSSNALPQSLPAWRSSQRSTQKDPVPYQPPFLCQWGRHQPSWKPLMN
# Outline: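 Fluorescence-labelled cDNA fragments from reporter transcripts, separated by capillary electrophoresis, give the signal. Source: HepG2 cells transfected with promoter-driven reporter units, harvested 24 h post-dose. DMSO served as reference for bidirectional curve fitting.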
# [13] = target: Transcriptional activator Myb (Homo sapiens) (UniProt P10242); experiment: ATG_Myb_CIS: Attagene CIS-FACTORIAL HepG2 Assay for human Myeloblastosis (Myb) Proto-Oncogene Transcription Factor (AID 2282986); conditions: HepG2 Attagene CIS-FACTORIAL Myb reporter transcription; actives raise or lower the signal
# Sequence of Transcriptional activator Myb (Homo sapiens) (P10242 whole entry, looked up): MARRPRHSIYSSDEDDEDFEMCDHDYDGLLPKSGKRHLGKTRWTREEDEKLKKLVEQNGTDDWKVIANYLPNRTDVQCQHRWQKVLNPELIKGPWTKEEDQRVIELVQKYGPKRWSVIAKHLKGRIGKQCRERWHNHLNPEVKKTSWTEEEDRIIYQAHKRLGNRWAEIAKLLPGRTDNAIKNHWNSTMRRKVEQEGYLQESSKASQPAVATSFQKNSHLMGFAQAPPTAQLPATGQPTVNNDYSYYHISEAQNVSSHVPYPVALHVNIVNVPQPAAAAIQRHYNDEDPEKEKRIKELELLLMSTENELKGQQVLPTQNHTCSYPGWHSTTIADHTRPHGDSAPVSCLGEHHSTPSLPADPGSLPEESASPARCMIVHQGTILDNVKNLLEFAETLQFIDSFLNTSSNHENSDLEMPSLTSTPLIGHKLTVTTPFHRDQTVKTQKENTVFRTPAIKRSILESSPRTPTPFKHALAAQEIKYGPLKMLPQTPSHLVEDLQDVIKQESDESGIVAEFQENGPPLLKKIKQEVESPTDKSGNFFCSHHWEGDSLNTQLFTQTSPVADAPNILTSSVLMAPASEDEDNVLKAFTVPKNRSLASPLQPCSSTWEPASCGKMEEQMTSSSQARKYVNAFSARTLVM
# Outline: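 Fluorescence signals from capillary electrophoresis of RT-PCR-amplified reporter cDNA give the read-out. Cells: HepG2 transfected with multiple cis-regulated reporter units. Exposure lasts 24 hours; DMSO defines baseline for gain or loss of signal.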
# [14] = ATG_NFI_CIS: Attagene CIS-FACTORIAL HepG2 Assay for human Nuclear Factor I (NFI) (AID 2282989); conditions: HepG2 cis-regulatory reporter, NFI response element transcription; actives raise or lower the signal
# Outline: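 Cells: human liver HepG2, transiently transfected with promoter-regulated reporter transcription units. Exposure 24 h. Detection: fluorescent RT-PCR products separated by capillary electrophoresis, normalised to DMSO negative control.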
# [15] = target: Myc proto-oncogene protein (Homo sapiens) (UniProt P01106); experiment: ATG_Myc_CIS: Attagene CIS-FACTORIAL HepG2 Assay for human Myelocytomatosis (Myc) Proto-Oncogene Transcription Factor (AID 2282990); conditions: HepG2, Attagene cis-reporter transcription factor activity; actives raise or lower the signal
# Sequence of Myc proto-oncogene protein (Homo sapiens) (P01106 whole entry, looked up): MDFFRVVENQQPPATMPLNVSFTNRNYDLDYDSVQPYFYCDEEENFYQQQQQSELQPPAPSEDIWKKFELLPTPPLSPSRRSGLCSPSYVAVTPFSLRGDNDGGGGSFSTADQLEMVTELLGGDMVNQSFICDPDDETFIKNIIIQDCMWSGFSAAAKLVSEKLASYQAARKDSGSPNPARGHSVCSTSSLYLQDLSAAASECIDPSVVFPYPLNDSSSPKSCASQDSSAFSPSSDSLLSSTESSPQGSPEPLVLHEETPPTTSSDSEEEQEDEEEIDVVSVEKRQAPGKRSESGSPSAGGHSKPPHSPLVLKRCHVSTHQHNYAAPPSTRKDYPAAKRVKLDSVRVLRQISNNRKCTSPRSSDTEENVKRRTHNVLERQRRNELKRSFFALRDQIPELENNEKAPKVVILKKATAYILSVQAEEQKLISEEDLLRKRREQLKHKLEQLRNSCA
# Outline: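 Multiplexed cis-reporter transcription in HepG2 cells after 24 h chemical treatment. Reporter mRNA measured by RT-PCR and capillary electrophoresis fluorescence; activity fitted bidirectionally against DMSO control.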
# [16] = ATG_Oct_MLP_CIS: Attagene CIS-FACTORIAL HepG2 Assay for human Octamer-Binding Transcription Factor (Oct) (AID 2282993); conditions: HepG2 Attagene cis-factorial Oct reporter, mRNA; actives raise or lower the signal
# Outline: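 HepG2, transient MRTU transfection, cis promoter elements; 24 h dosing; RT-PCR/CE fluorescence read-out of reporter mRNA; fit both directions vs DMSO.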
# [17] = target: Nuclear receptor subfamily 1 group I member 2 (Homo sapiens) (UniProt O75469); experiment: ATG_PXR_TRANS: Attagene TRANS-FACTORIAL HepG2 Assay for human Pregnane X Receptor (PXR) (AID 2283008; active = hit-call score of the fitted dose curve at least 0.9, where 1 is the maximum)
# Sequence of Nuclear receptor subfamily 1 group I member 2 (Homo sapiens) (O75469 whole entry, looked up, the tested form may be a part): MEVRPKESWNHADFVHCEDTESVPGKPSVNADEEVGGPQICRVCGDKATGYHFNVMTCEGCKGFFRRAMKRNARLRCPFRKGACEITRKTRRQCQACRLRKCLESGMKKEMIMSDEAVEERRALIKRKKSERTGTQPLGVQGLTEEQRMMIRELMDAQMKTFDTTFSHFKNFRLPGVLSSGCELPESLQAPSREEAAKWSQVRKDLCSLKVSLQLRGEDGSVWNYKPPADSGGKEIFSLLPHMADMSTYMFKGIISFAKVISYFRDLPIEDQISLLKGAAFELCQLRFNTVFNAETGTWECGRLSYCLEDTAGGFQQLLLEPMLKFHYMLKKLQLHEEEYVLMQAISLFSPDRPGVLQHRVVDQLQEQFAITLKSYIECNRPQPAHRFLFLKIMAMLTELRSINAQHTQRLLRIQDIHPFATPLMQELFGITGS
# Outline: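 Measures mRNA induction of a GAL4-UAS-driven reporter in human HepG2 cells transiently expressing PXR fused to Gal4, following 24 h treatment. DMSO served as negative control and baseline.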
# [18] = ATG_XTT_Cytotoxicity: Cytotoxicity Assessment in the Attagene TRANS-FACTORIAL HepG2 Assay (AID 2283584; active = hit-call score of the fitted dose curve at least 0.9, where 1 is the maximum)
# Outline: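 Cells: human HepG2, transiently transfected with MRTU reporter constructs. Exposure 24 h. Readout: XTT, cell number. Baseline/neg ctrl DMSO; loss-of-signal scored.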
# [19] = ATG_NRF2_ARE_CIS: Attagene CIS-FACTORIAL HepG2 Assay for human Nuclear Factor Erythroid 2 Related Factor 2 (NFR2) response to Antioxidant Response Elements (ARE) (AID 2282992); conditions: HepG2 Attagene ARE/NRF2 reporter, transcription factor activity; actives raise or lower the signal
# Outline: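 Multiplexed reporter mRNA profiling in HepG2 after a 24 h chemical exposure. Curves fitted in both directions relative to DMSO negative control.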
# [20] = target: Cellular tumor antigen p53 (Homo sapiens) (UniProt P04637); experiment: ATG_p53_CIS: Attagene CIS-FACTORIAL HepG2 Assay for human p53 Transcription Factor (AID 2282994); conditions: HepG2 p53 cis-element reporter, Attagene mRNA; actives raise or lower the signal
# Sequence of Cellular tumor antigen p53 (Homo sapiens) (P04637 whole entry, looked up): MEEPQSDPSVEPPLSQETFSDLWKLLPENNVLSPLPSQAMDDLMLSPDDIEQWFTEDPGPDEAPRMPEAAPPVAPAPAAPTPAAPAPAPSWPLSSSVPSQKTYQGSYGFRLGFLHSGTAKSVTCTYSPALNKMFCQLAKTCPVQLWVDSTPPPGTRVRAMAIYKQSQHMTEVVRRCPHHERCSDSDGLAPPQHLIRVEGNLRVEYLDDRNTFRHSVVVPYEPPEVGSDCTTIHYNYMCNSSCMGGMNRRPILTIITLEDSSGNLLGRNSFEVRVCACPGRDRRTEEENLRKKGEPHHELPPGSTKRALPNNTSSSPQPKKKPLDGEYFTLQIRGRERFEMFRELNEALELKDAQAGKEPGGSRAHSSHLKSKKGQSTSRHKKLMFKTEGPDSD
# Outline: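 Multiplexed reporter mRNA assay in human HepG2 liver cells; cis-regulated units report endogenous factor activity. Values come from bidirectional curve fitting against DMSO negative control after 24 h treatment.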
smiles,measurement,setting,value
CCCCCCOC(=O)CCCCCCCC(=O)OCCCCCC,outcome,[1],inactive
same,outcome,[2],inactive
same,outcome,[3],inactive
same,outcome,[4],inactive
same,outcome,[5],inactive
same,outcome,[6],inactive
same,outcome,[7],inactive
same,outcome,[8],inactive
same,outcome,[9],inactive
same,outcome,[10],inactive
same,outcome,[11],inactive
same,outcome,[12],inactive
same,outcome,[13],inactive
same,outcome,[14],inactive
same,outcome,[15],inactive
same,outcome,[16],inactive
same,outcome,[17],inactive
same,outcome,[18],inactive
O=C(C(=O)c1ccccc1)c1ccccc1,outcome,[1],inactive
same,outcome,[2],inactive
same,outcome,[3],inactive
same,outcome,[4],inactive
same,outcome,[5],inactive
same,outcome,[6],inactive
same,outcome,[7],inactive
same,outcome,[8],inactive
same,outcome,[9],inactive
same,outcome,[10],inactive
same,outcome,[11],inactive
same,outcome,[12],inactive
same,outcome,[13],inactive
same,outcome,[14],inactive
same,outcome,[15],inactive
same,outcome,[19],inactive
same,outcome,[16],inactive
same,outcome,[20],inactive
same,AC50,[17],11.3 µM (active)
same,outcome,[18],inactive
CCOC(=O)c1ccccc1,outcome,[1],inactive
same,AC50,[2],128 µM (active)
same,outcome,[3],inactive
same,AC50,[4],180 µM (active)
same,outcome,[5],inactive
same,outcome,[6],inactive
same,outcome,[7],inactive
same,outcome,[8],inactive
same,outcome,[9],inactive
same,outcome,[10],inactive
same,outcome,[11],inactive
same,outcome,[12],inactive
same,outcome,[13],inactive
same,outcome,[14],inactive
same,outcome,[15],inactive
same,outcome,[16],inactive
same,outcome,[20],inactive
same,outcome,[17],inactive
CC[N+](CC)(CC(=O)Nc1c(C)cccc1C)Cc1ccccc1 (tested in a mixture with another compound),outcome,[1],inactive
same,outcome,[2],inactive
same,outcome,[3],inactive
same,outcome,[4],inactive
same,outcome,[5],inactive
same,outcome,[7],inactive
same,outcome,[8],inactive
same,outcome,[9],inactive
same,outcome,[10],inactive
same,outcome,[11],inactive
same,outcome,[12],inactive
same,outcome,[13],inactive
same,outcome,[14],inactive
same,outcome,[15],inactive
same,outcome,[19],inactive
same,outcome,[16],inactive
same,outcome,[17],inactive
same,outcome,[18],inactive
